# Source: PubChem (several laboratories)
# aSyn UTR inh: MLPCN primary screen, SNCA 5' untranslated region; AID 1813; 300,000 compounds, 0.82% hits; inhibition, % (tested at 7.5 µM); alpha-synuclein 5'UTR reporter, inhibitor activity; in the data active means inhibition above about 60%;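 further: H4 neuroglioblastoma cells stably carrying SNCA 5'UTR luciferase fusion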
# Gli-Sufu block: antagonists of Gli-Sufu signaling | Sufu-KO-LIGHT fibroblasts, Gli luciferase reporter luminescence | inhibition, % at 5 µM | 340,000 compounds, 0.74% hits;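 active means inhibition above about 55%, limit read from the data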
# Jurkat NFkB inh: lowers PMA/ionomycin-induced NF-kB signal in Jurkat cells. 330,000 compounds, 0.53% hits. PMA/ionomycin-induced NF-kB luciferase reporter, luminescence. inhibition, % at 4 µM; in the data active means inhibition above about 50%
# Mdm2 MdmX PPI: disrupts the human Mdm2-MdmX interaction; O15151+Q00987; SaOS-2 split-luciferase Mdm2/MdmX complementation, luminescence; inhibition, % at 8 µM; 330,000 compounds, 3% hits; AID 485346;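 active means inhibition of at least 50% at 8 µM in the primary screen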
# 697 NFkB inh: lowers PMA/ionomycin-induced NF-kB signal in 697 B cells. 697 B-cell NF-kB luciferase reporter, 16 h. inhibition, % at 4 µM. 330,000 compounds, 0.33% hits; in the data active means inhibition above about 35%
# KLF5 inhibitor: kruppel-like factor 5 inhibition; DLD-1 KLF5 promoter-luciferase reporter, luminescence; inhibition, % at 5 µM; 290,000 compounds, 0.23% hits;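 active means inhibition above a per-plate limit of that plate's mean compound inhibition plus 3 SD, cut at about 60% in these data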;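 further: higher means less KLF5 promoter-driven luciferase light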
# Gli antag conf: confirmation of Gli-SUFU pathway antagonists. shares compounds with Gli-Sufu block. 2,500 compounds, 40% hits. inhibition, % at 5 µM. AID 602428. Sufu-KO-LIGHT cells, Gli luciferase reporter, luminescence;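 active means mean inhibition at 5 µM reaching about 45%, limit read from the data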
# Gli cytotox: counter-screen for Gli-SUFU antagonists: cytotoxicity; Sufu-KO-LIGHT cells cytotoxicity, ATP luminescence; shares compounds with Gli-Sufu block; cytotoxicity, % at 5 µM; AID 651994; 2,500 compounds, 32% hits;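 active means mean cytotoxicity at 5 µM above about 25%, limit read from the data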;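 further: cells exposed to compound overnight for roughly 16 to 18 hours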
# Wnt3a counter: inhibits Wnt3a reporter, counter-screen for Gli-SUFU antagonists; shares compounds with Gli-Sufu block; inhibition, % at 6.25 µM; Wnt-LIGHT cells, Wnt3a-driven luciferase reporter, luminescence; 2,500 compounds, 20% hits;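 active means mean inhibition above about 25%, limit read from the data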
# Hits are given with their value; – = inactive; · = not tested or not shown. In the library only some 4.1% were active in any assay of this set; here they are far more common.
SMILES,aSyn UTR inh,Gli-Sufu block,Jurkat NFkB inh,Mdm2 MdmX PPI,697 NFkB inh,KLF5 inhibitor,Gli antag conf,Gli cytotox,Wnt3a counter
O=C(Cn1cnc2ccccc21)Nc1ccc(SC(F)F)cc1,–,65.1,–,–,–,–,56.8,37.2,–
CCOc1ccc(-n2c(-c3ccc(Cl)cc3)c[n+]3c2SCC3)cc1,–,78,–,–,–,–,74,30,–
N#CC1=C(N)Oc2cc(N)ccc2C1c1cccnc1 (centres undefined),–,–,–,–,–,–,·,·,·
CCS(=O)(=O)C1=NN2C(=N)/C(=C\c3ccc(SCc4ccco4)o3)C(=O)N=C2S1,–,–,·,·,·,–,·,·,·
CCCC(=O)NC(c1ccc(OC)c(OC)c1)c1c(O)ccc2ccccc12 (centres undefined),–,–,–,–,–,–,·,·,·
CCOCCCNC(=S)N1C2CCC1CC(NC(=O)Nc1ccc(C(=O)OCC)cc1)C2 (centres undefined),–,70,–,–,–,–,–,31,–
O=C(CCl)N=c1sccn1Cc1cccc2ccccc12,–,96,·,·,·,–,–,–,–
Cc1ccc(S(=O)(=O)N2CCCC2)cc1C(=O)NCCOc1ccccc1,·,–,–,–,–,·,·,·,·
COc1ccc(NC(=O)C2CCN(S(=O)(=O)c3ccc(N4CCCC4=O)cc3)CC2)cc1OC,–,–,–,–,–,–,–,–,–
C[C@H](CO)N1C[C@H](C)[C@@H](CN(C)S(=O)(=O)c2cccs2)Oc2ccc(NC(=O)Nc3ccccc3)cc2C1=O,·,–,–,–,–,·,·,·,·
CC1=C(C(=O)Nc2ccccc2C)C(c2ccc(C)o2)C2=C(CCCC2=O)N1 (centres undefined),–,97,–,–,–,–,–,–,35
C=CCNC1=C(Cl)C(=O)c2ccccc2C1=O,–,55.7,–,–,–,–,–,–,78.7
Fc1ccc2[nH]c3c(NCc4ccccc4)ncnc3c2c1,–,60.4,–,–,–,–,68.3,–,34.3
CN1CCN(CC(=O)Nc2c(C#N)cnn2-c2ccccc2)CC1,–,–,–,–,–,–,·,·,·
Cc1ccc(C2=C(CC(=O)O)C(=O)CC2)cc1,–,55,–,–,–,–,–,–,–
COc1ccccc1-c1nnc(C2CCN(S(=O)(=O)c3ccccc3[N+](=O)[O-])CC2)o1,–,–,–,–,–,–,·,·,·
CCOC(=O)c1c(C2COc3ccccc3O2)csc1N (centres undefined),–,–,–,–,–,–,–,29,–
COc1ccc(OC)c(NC(=O)COC(=O)CN(C)S(=O)(=O)c2ccc(C)cc2)c1,–,–,–,–,–,–,·,·,·
CC(=O)NCc1ccc(S(=O)(=O)NC(C(=O)O)C(C)C)cc1 (centres undefined),–,–,–,–,–,–,·,·,·
NC(=O)N1c2ccccc2C=Cc2ccccc21,–,–,–,–,–,–,·,·,·
CCOc1ccc(N(CC(=O)Nc2nccs2)S(=O)(=O)c2c(C)[nH]c(=O)[nH]c2=O)cc1,–,–,–,–,–,–,·,·,·
O=C(COc1ccccc1)Nc1cccc(-c2nn[nH]n2)c1,–,–,–,–,–,–,·,·,·
COc1cc2[nH]c3c(=O)n4c(nc3c2cc1OC)SCCC4,–,–,–,–,–,–,·,·,·
CC(=O)/C(N=Nc1ccc(C(=O)O)cc1[N+](=O)[O-])=C(\C)O,–,80,–,–,–,–,–,–,–
O=C(Nc1ccccc1)C1=C[C@H](C2CCCCC2)C[C@H](OCCCCO)O1,–,62,–,–,–,·,82,–,–
SMILES,aSyn UTR inh,Gli-Sufu block,Jurkat NFkB inh,Mdm2 MdmX PPI,697 NFkB inh,KLF5 inhibitor,Gli antag conf,Gli cytotox,Wnt3a counter
Cc1ccc(S(=O)(=O)N2CCN(C(=O)CC(C)n3cncn3)CC2)cc1C (centres undefined),–,–,–,–,–,–,·,·,·
C=CCN1c2ccccc2[C@]23C[C@@H](C(=O)OC)N(C(=O)OCC)C2=NC(C(=O)OC)=C(C(=O)OC)[C@H]13,–,–,–,–,–,·,·,·,·
CCCCN(CCCC)c1nc(OC)nc(-n2nnc(C(C)=O)c2C)n1,–,–,–,–,–,–,–,27.2,–
CC1CCN(S(=O)(=O)c2ccc(NC(=O)Cc3ccccc3)cc2)CC1,–,56,–,–,–,–,–,–,–
O[C@@H]1CN(Cc2ccc(-n3cccn3)cc2)CC[C@H]1N1CCN(c2ccccc2F)CC1,–,58.9,–,–,–,–,46.1,27.4,–
CCCCCCCC[n+]1c(C)n(-c2ccccc2)c2ccc(NC(C)=O)cc21,–,76.1,–,–,–,–,77.5,31.4,–
